Laboratory results as given in PubChem BioAssay (NCATS).
Several values for one entry are separate records, joined by “and”; a condition that tells them apart may be missing. Identical values can stand only once. Results filed as inconclusive are left out. Unmarked numbers belong to inactive results. Activity calls are given as the source filed them. The call rests on the fitted dose curve; in most records, active means well fitted curve in either direction with a large enough effect (not every such curve was filed as active); inconclusive means small, poorly fitted or top-dose-only effect, or another doubt; inactive means flat fitted curve, though single readings scatter.

Assay: AP1 Signaling Pathway (AID 357);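 further: ME-180 reporter cells stimulated with EGF at its EC50 level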
Conditions: ME-180 AP-1-bla reporter, EGF-induced, beta-lactamase ratio, 5 h; at 7.69 µM (top of the series)
Description: NCGC Assay Overview: Activator protein-1 (AP-1), a transcription factor, plays an important role in tumor genesis by regulating genes involved in cell proliferation, differentiation, apoptosis, and angiogenesis. AP-1 activity is induced by a complex network of signaling pathways that involves extracellular signals, such as growth factors. The AP-1 protein complex formed from c-Fos and c-Jun binding to the AP-1 response element results in transcriptional activation of genes containing such elements within their promoter. Low molecular weight molecules have been discovered and developed to modulate various components of these signaling pathways, for example, MAP kinase inhibitors. However, many points of pathway modulation remain untested due to the lack of chemical probes making this signaling locus of general interest. Using a beta-lactamase reporter-gene under control of the AP-1 response element, a cell-based assay [CellSensor(TM) AP-1-bla ME-180 developed by Invitrogen Corp.] was used to measure EGF-induced signaling. Library compounds were measured for their ability to modulate positively or negatively the action of EC50 EGF on reporter gene activity. Compounds were screened in a titration series in 1536-well format. Positive and negative modulators were identified based on the AC50 values derived from the screening data.
NCGC Assay Protocol Summary: 2500 cells/5uL in Opti-MEM medium containing 0.5% dialyzed FBS, 0.1 mM NEAA, 1 mM sodium pyruvate and 10 mM HEPES was dispensed into 1536-well plates and cells were cultured at 37 degrees Celsius overnight. […] After centrifugation at 1000 rpm for 2 seconds the plates were incubated at 37 degrees Celsius for 5 hours. 1 uL of CCF4-dye mixture was added to each well. After incubated at room temperature for 2.5 hours the plates were measured on an EnVision plate reader at Excitation 405nm, Emission1=460nm and Emission 2=530nm. The %Activity was determined from the ratio of 460nm/530nm.
On the % scale 0 is the no-effect control and ±100 the full control effect.

Compound	activity change, negative = inhibition [%]
C[C@@H](C[C@H](N)C(=O)O)C(=O)O	-5.85

Same assay, conditions: ME-180 AP-1-bla reporter, EGF-induced, beta-lactamase ratio, 5 h; at 17.2 µM (top of the series)

Compound	activity change, negative = inhibition [%]
C[C@@H](CCc1ccc(O)cc1)NCCc1ccc(O)c(O)c1	1.11
O=C1N=C(O)CN1/N=C\c1ccc(-c2ccc([N+](=O)[O-])cc2)o1	-13.8
CCCCC[C@H](O)/C=C/C1=C(CCCCCCC(=O)O)C(=O)CC1	-2.06
CC(C)NC[C@@H](O)COc1cccc2[nH]ccc12	5.19
CC(C)NC[C@@H](O)COc1ccc(CCOCC2CC2)cc1	-7.61
CCCCC[C@H](O)/C=C/[C@@H]1[C@@H](CCCCCCC(=O)O)[C@@H](O)C[C@H]1O	8.11
O=C(NCCNC[C@@H](O)COc1ccc(O)cc1)N1CCOCC1	-7.17
CC(C)(C)NC[C@H](O)c1ccc(O)c(CO)c1	-9.06
CNC(=O)Oc1ccc2c(c1)[C@@]1(C)CCN(C)[C@@H]1N2C	-5.3
CC[N+](C)(CC)CCC[n+]1c(-c2ccccc2)c2cc(N)ccc2c2ccc(N)cc21	5.27
COc1ccccc1N1CCN(C[C@@H](O)COc2cccc3ccccc23)CC1	4.94

Same assay, conditions: ME-180 (cervical carcinoma) AP-1-bla reporter, EGF-induced, beta-lactamase ratio, 5 h; at 38 µM (top of the series)

Compound	activity change, negative = inhibition
CCCn1c(=O)c2[nH]c(-c3ccc(OCC(=O)Nc4ccc(C#N)cc4)cc3)nc2n(CCC)c1=O	-2.44%
C[C@@H](CCc1ccc(O)cc1)NCCc1ccc(O)c(O)c1	-3.98%
O=C1N=C(O)CN1/N=C\c1ccc(-c2ccc([N+](=O)[O-])cc2)o1	-14.1%
CCn1ccnc1C[C@@H]1COc2ccccc2O1	-10%
O=C(Nc1cc(C(=O)Nc2ccc(S(=O)(=O)O)cc2S(=O)(=O)O)cc(C(=O)Nc2ccc(S(=O)(=O)O)cc2S(=O)(=O)O)c1)Nc1cc(C(=O)Nc2ccc(S(=O)(=O)O)cc2S(=O)(=O)O)cc(C(=O)Nc2ccc(S(=O)(=O)O)cc2S(=O)(=O)O)c1	5.96%
O=C(O)[C@H]1CCCNC1	5.2%
NCCCCCCNS(=O)(=O)c1cccc2c(Cl)cccc12	7.92%
N#CC(=C(/N)Sc1ccccc1N)/C(C#N)=C(/N)Sc1ccccc1N	-84.2% (active)
CC(C)NC[C@@H](O)COc1cccc2[nH]ccc12	17% and 4.44%
NC[C@](O)(CS(=O)(=O)O)c1ccc(Cl)cc1	6.15%
COc1ccccc1NC(=O)Nc1nc(-c2cccnc2)nc2ccccc12	12.1%
CC(C)NC[C@@H](O)COc1ccc(CCOCC2CC2)cc1	1.38%
C[C@H](N=C(NC#N)Nc1ccncc1)C(C)(C)C	-27.9%
O=C(NCCNC[C@@H](O)COc1ccc(O)cc1)N1CCOCC1	-6.28%
COc1ccc2[nH]c(I)c(CCNC(C)=O)c2c1	-7.67%
CC(C)(C)NC[C@H](O)c1ccc(O)c(CO)c1	-4.2% and -6.86%
CNC(=O)Oc1ccc2c(c1)[C@@]1(C)CCN(C)[C@@H]1N2C	6.53%
O=C(O)[C@H]1CN(CCCP(=O)(O)O)CCN1	1.7%
N[C@@H]1CCN(O)C1=O	18.2%
CN(C)CCCCSC(=N)N	1.82%
Cc1cccc(/C=C\c2ccccc2)n1	-0.643%
C[C@@H](/C=C\c1cccc(Oc2ccc(F)cc2)c1)N(O)C(N)=O	-29.9%
COc1ccccc1N1CCN(C[C@@H](O)COc2cccc3ccccc23)CC1	2.88%
CC#CCOC(=O)c1c(C)nc2sc3c(c2c1N)CC[C@@H](O)C3	-15.6%
N[C@H](CCC(=O)N[C@H](CSN=O)C(=O)NCC(=O)O)C(=O)O	-9.57%
CC[N+](CC)(CC)CC	-0.239%
COc1cc2nc(N3CCN(C(=O)[C@H]4CCCO4)CC3)nc(N)c2cc1OC	14.3%
CO[C@]1(C2=NCCN2)COc2ccccc2O1	-14%
